# According to PubChem BioAssay (EPA / NIEHS):
# Several values for one entry are separate records, joined by “and”; a condition that tells them apart may be missing. Identical values can stand only once. Results filed as inconclusive are left out. The source holds several records for some structures; these can differ, active in one and inactive in another. Activity calls are given as the source filed them. How the source made its calls: active means hit-call score of the fitted dose curve at least 0.9, where 1 is the maximum; inconclusive means response in the unintended direction; inactive means score below 0.9.
# Experiments:
# [1] = molecular target: Peroxisome proliferator-activated receptor gamma (Homo sapiens) (UniProt P37231); experiment: NVS_NR_hPPARg: NovaScreen (NVS) Nuclear Receptor Binding Assay for human Peroxisome Proliferator-activated Receptor gamma (PPARg) (AID 2283370)
# Procedure, shortened: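 Extracted receptor protein, cell-free; compound incubated 2 h then fluorescence polarization read. Baseline: DMSO. Actives from 25 uM duplicate screen re-run across concentrations.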
# [2] = molecular target: human Norepinephrine Transporter (NET), SLC6A2 (gene 6530) (UniProt P23975); experiment: NVS_TR_hNET: NovaScreen (NVS) Transporter Assay for human Norepinephrine Transporter (NET) (AID 2283377);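 further: cell-free membrane protein extracted from CHO cells expressing human NET; displacement of radioligand from human NET seen as loss of scintillation signal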
# Procedure, shortened: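 In this cell-free binding screen, chemicals at 25 uM (duplicate) compete with a radioligand for CHO-derived human NET over 1 hour, with filter-based radiodetection.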
# [3] = molecular target: mouse Estrogen Receptor alpha (Era), Esr1 (gene 13982) (UniProt P19785); experiment: NVS_NR_mERa: NovaScreen (NVS) Nuclear Receptor Binding Assay for mouse Estrogen Receptor alpha (Era) (AID 2283378);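 further: hit means loss of bound radioligand signal relative to DMSO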
# Procedure, shortened: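 Measurements come from scintillation counting after filtration, taken 18 hours after chemicals were added to a cell-free mouse Era preparation with radioligand. Screening was duplicate at 25 uM, with concurrent positive and negative controls and confirmatory concentration series for actives.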
# mouse Estrogen Receptor alpha (Era), Esr1 (gene 13982), sequence (P19785 whole entry, looked up): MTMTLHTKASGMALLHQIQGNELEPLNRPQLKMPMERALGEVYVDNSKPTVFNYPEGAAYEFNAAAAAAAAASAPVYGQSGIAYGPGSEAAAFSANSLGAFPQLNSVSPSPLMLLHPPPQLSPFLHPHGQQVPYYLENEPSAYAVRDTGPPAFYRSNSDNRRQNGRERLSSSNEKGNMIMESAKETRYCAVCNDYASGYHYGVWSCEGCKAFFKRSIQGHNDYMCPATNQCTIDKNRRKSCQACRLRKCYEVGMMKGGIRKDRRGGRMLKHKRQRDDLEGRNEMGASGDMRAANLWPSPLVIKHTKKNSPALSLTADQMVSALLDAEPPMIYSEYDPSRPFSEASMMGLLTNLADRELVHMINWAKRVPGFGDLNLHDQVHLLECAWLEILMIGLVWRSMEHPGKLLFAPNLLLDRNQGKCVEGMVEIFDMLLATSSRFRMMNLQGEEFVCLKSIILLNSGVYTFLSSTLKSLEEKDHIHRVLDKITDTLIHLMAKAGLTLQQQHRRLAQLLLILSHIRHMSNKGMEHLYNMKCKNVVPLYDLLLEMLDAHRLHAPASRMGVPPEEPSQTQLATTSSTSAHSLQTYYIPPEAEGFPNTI
# Peroxisome proliferator-activated receptor gamma (Homo sapiens), sequence (P37231 whole entry, looked up): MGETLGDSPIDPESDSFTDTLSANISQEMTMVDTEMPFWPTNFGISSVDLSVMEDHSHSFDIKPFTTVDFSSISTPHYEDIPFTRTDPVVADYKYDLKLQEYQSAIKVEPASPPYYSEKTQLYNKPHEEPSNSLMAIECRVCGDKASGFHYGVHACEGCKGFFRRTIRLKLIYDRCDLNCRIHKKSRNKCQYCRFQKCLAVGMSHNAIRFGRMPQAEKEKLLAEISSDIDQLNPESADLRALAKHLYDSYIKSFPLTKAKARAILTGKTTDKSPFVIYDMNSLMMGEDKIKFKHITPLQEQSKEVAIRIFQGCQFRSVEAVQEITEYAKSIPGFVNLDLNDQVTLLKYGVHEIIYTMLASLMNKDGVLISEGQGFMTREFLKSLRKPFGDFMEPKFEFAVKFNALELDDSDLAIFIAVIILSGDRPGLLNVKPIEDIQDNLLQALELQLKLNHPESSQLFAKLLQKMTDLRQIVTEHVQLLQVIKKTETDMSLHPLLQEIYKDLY
# human Norepinephrine Transporter (NET), SLC6A2 (gene 6530), sequence (P23975 whole entry, looked up): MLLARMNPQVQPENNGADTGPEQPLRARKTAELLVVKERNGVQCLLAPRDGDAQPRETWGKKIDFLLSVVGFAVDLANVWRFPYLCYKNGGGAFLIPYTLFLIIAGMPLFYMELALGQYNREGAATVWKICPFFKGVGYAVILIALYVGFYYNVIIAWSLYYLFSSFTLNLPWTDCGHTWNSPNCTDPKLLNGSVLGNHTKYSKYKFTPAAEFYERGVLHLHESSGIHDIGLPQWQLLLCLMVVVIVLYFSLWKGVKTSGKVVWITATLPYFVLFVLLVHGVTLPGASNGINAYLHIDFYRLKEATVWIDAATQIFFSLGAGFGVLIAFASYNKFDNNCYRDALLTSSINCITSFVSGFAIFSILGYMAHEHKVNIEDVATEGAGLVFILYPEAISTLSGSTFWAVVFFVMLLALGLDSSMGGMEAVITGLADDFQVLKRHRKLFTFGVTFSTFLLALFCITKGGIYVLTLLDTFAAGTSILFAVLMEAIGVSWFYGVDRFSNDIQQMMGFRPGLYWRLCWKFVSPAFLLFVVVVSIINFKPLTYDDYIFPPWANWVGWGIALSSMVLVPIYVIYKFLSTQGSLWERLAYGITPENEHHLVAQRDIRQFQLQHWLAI
smiles,measurement,setting,value
O=C(Nc1ccc([N+](=O)[O-])cc1Cl)c1cc(Cl)ccc1O,outcome,[1],inactive
CCOC(=O)[C@H](C)Oc1ccc(Oc2nc3ccc(Cl)cc3o2)cc1,outcome,[1],inactive
CCN(CC)C(=O)c1cccc(C)c1,outcome,[1],inactive
c1ccc(Nc2ccccc2)cc1,outcome,[1],inactive
same,AC50,[2],3.18 µM (active)
N[C@@H](Cc1cc(I)c(Oc2ccc(O)c(I)c2)c(I)c1)C(=O)O,AC50,[1],32.3 µM (active)
same,outcome,[1],inactive
same,AC50,[3],1.65 µM (active) and 20 µM (active) and 4.66 µM (active)
same,outcome,[3],inactive
